# Source: PubChem BioAssay (National Center for Advancing Translational Sciences (NCATS))
# This is a sample that favours compounds with a hit; in the whole collection about 21% have one here.
# CHX counter = affects cycloheximide protein synthesis inhibition readout, counter-screen; cell reporter, cycloheximide protein synthesis inhibition counterscreen; max response, %; actives 12% (n = 300,000); AID 2314; in the data active = max response mostly above about 13%, no sharp cut-off; inactive = mostly below about 14%; note: read at 38.3 µM for the half of the compounds with a filed dose; 0% is about no effect
# Shiga inhibitor = blocks Shiga toxin action in Vero cells. Vero cells, Shiga toxin protein synthesis inhibition reporter. inhibition, % at 38.7 µM. actives 9.2% (n = 290,000). AID 2315; in the data active = inhibition mostly above about 28%, no sharp cut-off; inactive = mostly below about 43%; note: 0% is about no effect
# Pf growth 96h = P. falciparum growth inhibition at 96 hours; Potency, µM (series often up to 28.7 µM), for the others: top-dose activity change, negative = inhibition, hits mostly inhibitors; actives 6.9% (n = 320,000); P. falciparum luciferase reporter growth, 96 h; note: potency is the fitted concentration of half-maximal effect; % is set by controls: 0 for no effect and ±100 for the full control effect
#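 Plates of compound plus infected erythrocytes (2% hematocrit, 0.05% parasitemia final) incubate 96 hours, 37 C, 5% CO2. Detection reagent added; reduced luminescence from the parasites' luciferase reporter flags inhibition.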
# Pf growth 48h = P. falciparum growth inhibition at 48 hours (one generation). P. falciparum luciferase growth in erythrocytes, 48 h. Potency, µM (highest dose often 28.7 µM), for inactives: at the top dose activity change, negative = inhibition, hits mostly inhibitors. actives 5.9% (n = 310,000); note: potency is the fitted concentration of half-maximal effect; % is set by controls: 0 for no effect and ±100 for the full control effect
#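 First compound was added to culture medium, then infected red cells at 0.1% parasitemia and 2% hematocrit (final). After incubation at 37 C under 5% CO2, luciferase detection reagent was dispensed and light output recorded.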
# HCMV inh = blocks human cytomegalovirus replication. actives 4.5% (n = 410,000). HFF cells, HCMV-luciferase reporter, 72 h; active compounds read low. activity change, negative = inhibition, % at 57.5 µM; in the data active = activity change below about -60%; inconclusive = no clear call, values can overlap the other calls; inactive = above about -39%; note: % is set by controls: 0 for no effect and ±100 for the full control effect
#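 Inhibition of viral replication was scored as loss of reporter luminescence in HFFs infected with HCMV-luciferase (MOI 1 PFU/cell) for 72 h; compounds tested at 2 doses, normalized to buffer and Salinomycin controls.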
# HCV inh = HCV inhibition | Huh7.5.1 HCVcc-Cre infection, luciferase reporter, 44 h | Potency, µM (doses to about 41.8 µM), without a hit: at the highest dose activity change, negative = inhibition, usual class: inhibitors | actives 3.4% (n = 340,000); note: potency is the fitted concentration of half-maximal effect; % is set by controls: 0 for no effect and ±100 for the full control effect
#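 A cell-based infection assay in which seeded cells (1,000 per well) receive test compound after 4 h, are inoculated with HCVcc-Cre at approximately 0.5 moi, and are incubated 44 h before luminescence detection.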
# Active calls of the source: *; i = inactive; u = inconclusive; x = no result shown; + = active, no number. Unless noted, calls come from the whole dose curve; as a rule, active = well fitted inhibition curve with a large enough effect; inconclusive = small, poorly fitted or top-dose-only effect, or another doubt; inactive = no such curve, though single readings can be large or run the other way.
SMILES,CHX counter,Shiga inhibitor,Pf growth 96h,Pf growth 48h,HCMV inh,HCV inh
Cc1ccc(OCC(=O)Nc2nnc(SCc3cc(=O)n4cccc(C)c4n3)s2)cc1,-5,-6,x,x,12,x
CCOC(=O)COc1ccc(S(=O)(=O)N2CCN(C(=O)OCC)CC2)cc1,-1,4,149%,-6%,17,12%
O=C(CS(=O)(=O)c1ccc(Cl)cc1)NCc1ccccc1,8,6,u,20%,-3,8%
Cc1ccc(S(=O)(=O)N2CCCC(C(=O)NCCc3ccccc3)C2)cc1 (centres undefined),-2,-1,u,-25%,-1,-15%
COC(=O)c1c(NC(NC(C)=O)C(Cl)(Cl)Cl)sc2c1CCCC2 (centres undefined),6,14,10µM*,u,-6,11µM*
O=C(O)c1ccc(S(=O)(=O)NCC2CCCCC2)cc1,3,0,-2%,16%,-12,10%
COc1ccc(NC(=O)c2c(F)c(F)c(F)c(F)c2F)cc1Cl,6,24,x,-7%,-2,u
Fc1cccc2sc(N3CCCCC3)nc12,54*,57*,9%,88%,15,2%
COCC(C)n1c(SCc2ccc(OC)c(F)c2)nc2ccccc2c1=O (centres undefined),7,5,u,u,-30,u
CCOC(=O)C(Cc1ccc(O)cc1)Nc1nc2ccccc2o1 (centres undefined),x,x,x,x,17,31%
Cc1ccc(Cl)cc1Nc1nc2ccccc2n2c(C)nnc12,x,x,x,x,3,x
CCOC(=O)/C(C#N)=C1\Nc2ccccc2N=C1N(CC(C)C)CC(C)C,4,-13,19%,2.3µM*,-35,-7%
C#CCOCCOCCOCCNc1nc(N2CCN(C(=O)CCCCCCCCCCNC(=O)[C@H]([C@@H](C)CC)n3cc(CCCCN=C(N)N)nn3)CC2)nc(N2CCN(C(=O)CCCCCCCCCCNC(=O)[C@@H]([C@H](C)O)n3cc(C)nn3)CC2)n1,x,x,u,1.9µM*,x,u
Cc1cc(C(=O)CSc2nc3ccccc3o2)c(C)n1CC1CCCO1 (centres undefined),67*,78*,133%,x,-70*,u
O=C(Nc1nc(-c2ccccc2)cs1)c1cccnc1,18,27,x,-30%,57,u
CSc1ccc(/C=N/Nc2cccc(C(=O)O)c2)cc1,92*,+,i,483%,x,32%
CCOc1ccc(N(CC(=O)Nc2cccc(Br)c2)S(C)(=O)=O)cc1,26*,64*,-48%,3%,29,u
